# PubChem BioAssay (NCATS)
# Results filed as inconclusive are left out. Where a call stands in place of a potency, no number is given. A number with no mark means an inactive call. Active and inactive are the calls of the source. Calls follow the shape of the dose curve; as a rule, active = well fitted curve in the direction sought with a large enough effect; inconclusive = small, poorly fitted or top-dose-only effect, or another doubt; inactive = no such curve, though single readings can be large; an effect the other way counts as inactive or inconclusive.
# Target: Cellular tumor antigen p53 (Homo sapiens) (UniProt P04637)
# Assay: Primary qHTS for small molecule compounds that upregulate eGFP-tagged delta133p53alpha (in N-terminal) cells. (AID 2060322); also: nearly all actives have a fitted effect of over 75% in size; also: potency is read from the fitted curve at half-maximal effect;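 as to activation: cells pre-induced with doxycycline then dosed without doxycycline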
# Settings: NCI-H358 eGFP-delta133p53alpha fluorescence, 24 h; activation: stronger effect = higher value
# Method in brief: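 NCI-H358 cells pre-induced 24 h with 10 ng/ml doxycycline for eGFP-delta133p53alpha, plated dox-free and exposed 24 h at 37C to titrated compounds. Fixed, Hoechst-stained; gated GFP peak intensity by laser scanning cytometry, normalized to DMSO (0%) and 57.5 uM 5-azacytidine (100%).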
# Cellular tumor antigen p53 (Homo sapiens), sequence (P04637 whole entry, looked up): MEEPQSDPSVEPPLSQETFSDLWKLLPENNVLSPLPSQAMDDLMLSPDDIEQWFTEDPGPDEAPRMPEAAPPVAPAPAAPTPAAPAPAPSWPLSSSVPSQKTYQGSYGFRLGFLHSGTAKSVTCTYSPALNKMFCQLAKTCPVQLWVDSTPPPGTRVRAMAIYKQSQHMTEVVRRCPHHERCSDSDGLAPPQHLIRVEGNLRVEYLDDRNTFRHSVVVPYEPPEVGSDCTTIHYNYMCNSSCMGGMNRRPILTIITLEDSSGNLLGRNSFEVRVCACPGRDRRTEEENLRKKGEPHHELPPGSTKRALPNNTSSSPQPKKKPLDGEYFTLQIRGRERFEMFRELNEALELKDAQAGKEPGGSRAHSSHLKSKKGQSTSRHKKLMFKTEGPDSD
Structure (SMILES),Potency,activation [%]
C[C@@H]1C[C@H]2O[C@@H]2/C=C\C=C\C(=O)Cc2c(Cl)c(O)cc(O)c2C(=O)O1,4.53 µM (active),
CC(O)/C=C/C1OC(=O)CC1Nc1ccc(C(=O)O)cc1 (configuration not stated),,-6.11
C[C@@H](c1ccccc1)N(C(N)=NC#N)c1cccc2ncccc12,,2.33
C[C@H](NC(c1cccc(C[P+](=O)O)c1)[C@H](C)O)c1ccc(Cl)c(Cl)c1 (some centres not stated),,9
CC(=O)/C=C/C1(O)C(C)(C)CC(O)CC1(C)O (configuration not stated),,12.2
COc1c(C)c(OCC(O)C(C)(C)O)cc2c1CNC2=O (configuration not stated),,-1.79
C=CCc1ccc(O[C@@H]2O[C@H](CO[C@@H]3O[C@H](CO)[C@@H](O)[C@H](O)[C@H]3O)[C@@H](O)[C@H](O)[C@H]2O)c(O)c1,,-5.34
CCOc1ccc(-c2nn3ncccc3c2-c2ccc(S(C)(=O)=O)cc2)cc1,,-4.46
COc1cc2c(cc1O)CC[C@H]1[C@@H]2CC[C@]2(C)[C@H](O)CC[C@@H]12,1.51 µM (active),
COc1cc(Cc2cnc(N)nc2N)c(C(C)C)cc1OC,,-15.2
CC(C)=CCc1c(O)cc2oc3cc(C)cc(O)c3c2c1C,,-21.4
CCC1CC2C(C)=CC3CCCCC3C2(C)C2(OC(=O)C(C)(O)OC2=O)O1 (configuration not stated),,-16
CCC(C)C(C(=O)O)N1Cc2c(OCC=C(C)C)c(C)c(OC)c(C(=O)O)c2C1=O (configuration not stated),,5.34
C=C1C(=O)O[C@@H]2/C=C(\C)CC/C=C(\C(=O)O[C@@H]3O[C@H](CO)[C@@H](O)[C@H](O)[C@H]3O)CC[C@@H]12,,-5.36
CCCC(=O)O[C@@H]1[C@@H]2[C@@H](OC(C)=O)[C@]3(C)C(=O)[C@H]4[C@@H](OC(C)=O)C(C)(C)C[C@H]4[C@]3(C)C(=O)[C@@]2(OC(C)=O)C[C@@H]1C,,-10.7
C=C(C(=O)O)[C@H]1C[C@]2(C)[C@@H](O)CC[C@]23O[C@H]1C[C@@H]3C,,18.8
CC(=O)O[C@H]1CC[C@@]2(C)C(CC[C@@H](C)[C@]23Cc2c(O)cc4c(c2O3)CN([C@@H](CCC(=O)O)C(=O)O)C4=O)C1(C)C (some centres not stated),,0.763

# Target: Aldehyde dehydrogenase, mitochondrial (Homo sapiens) (UniProt P05091)
# Assay: qHTS for Inhibitors of the Aldehyde Dehydrogenase Family (ALDH2) Primary screen (AID 2061308); also: nearly all actives have a fitted effect of over 55% in size
# Settings: ALDH2 enzyme inhibition qHTS, 1536-well; series mostly up to 56 µM
Structure (SMILES),Potency,"activity change, negative = inhibition"
COc1cc(CCO)ccc1O[C@@H]1O[C@H](CO)[C@@H](O)[C@H](O)[C@H]1O,inactive,
CC(=O)NC(C(=O)O[C@H]1CCC(C)(C)[C@@H]2CC=C3C(=O)OCC3(O)[C@@]12C)C(C)C (some centres not stated),inactive,
Fc1ccccc1CNCc1ccc(-c2ccnc3[nH]ccc23)cc1,inactive,
CC(=O)N[C@@H](C(=O)O[C@H]1CCC(C)(C)[C@@H]2CCC3=C(COC3=O)[C@@]12C)C(C)C,inactive,
Cn1cc(C2=C(c3coc4ccccc34)C(=O)NC2=O)c2cc(Br)ccc21,inactive,
CC(C)(O)C1CC(=O)C2(C)C(CCC3(C)C(c4ccoc4)OC(=O)C4OC432)C12CCC(=O)OC2 (configuration not stated),inactive,
CC1(C)CC[C@]2(C(=O)O)CC[C@]3(C)C(=CCC4[C@@]5(C)C(=O)C[C@H](O)[C@@](C)(CO)C5CC[C@]43C)[C@@H]2C1 (some centres not stated),inactive,
CC1=CC(=O)[C@@]2(C(C)C)C[C@@H]12,inactive,
CC1OC(OC2C(CO)OC(OCC3OC(OC(=O)C45CCC(C)(C)CC4C4=CCC6C7(C)CCC(OC8OC(CO)C(O)C(OC9OC(CO)C(O)C(O)C9O)C8O)C(C)(C)C7CCC6(C)C4(C)CC5)C(O)C(O)C3O)C(O)C2O)C(O)C(O)C1OC1OC(CO)C(O)C(O)C1O (configuration not stated),,-2.7% [at 11.2 µM]
CC(C)c1ccc(CO)cc1O[C@@H]1O[C@H](CO)[C@@H](O)[C@H](O)[C@H]1O,inactive,
C=C1CC2(C(=O)O)CC1CCC2C1(C)CCCC2(C)C(=O)OC(O)C21 (configuration not stated),inactive,
C=C(C)[C@@H]1CC[C@]2(C(=O)O)CC[C@]3(C)C(CCC4[C@@]5(C)C[C@@H](O)[C@H](O)C(C)(C)C5CC[C@]43C)C12 (some centres not stated),inactive,
CC1(C)CC[C@]2(C(=O)O[C@@H]3O[C@H](CO[C@@H]4O[C@H](CO)[C@@H](O)[C@H](O)[C@H]4O[C@@H]4O[C@H](CO)[C@H](O)[C@H](O)[C@H]4O)[C@@H](O)[C@H](O[C@@H]4O[C@H](CO)[C@@H](O)[C@H](O)[C@H]4O)[C@H]3O)CC[C@]3(C)C(=CCC4[C@@]5(C)CC[C@H](O[C@@H]6OC[C@@H](O)[C@H](O)[C@H]6O)[C@@](C)(C(=O)O)C5CC[C@]43C)[C@@H]2C1 (some centres not stated),,6.97% [at 11.2 µM]
CC(=O)O[C@@H]1[C@H](O[C@@H]2OC[C@](O)(CO)[C@H]2O)[C@@H](O[C@@H]2O[C@@H](C)[C@H](O)[C@@H](O[C@@H]3O[C@H](CO)[C@@H](O)[C@H](O)[C@H]3O)[C@H]2O)[C@H](OC(=O)[C@]23CCC(C)(C)C[C@H]2C2=CCC4[C@@]5(C)C[C@H](O)[C@H](O[C@@H]6O[C@H](C(=O)O)[C@@H](O)[C@H](O)[C@H]6O)[C@@](C)(C(=O)O)C5CC[C@@]4(C)[C@]2(C)CC3)O[C@@H]1C (some centres not stated),,3.67% [at 11.2 µM]
CC(C)c1cc2c(c(O)c1O[C@@H]1O[C@H](CO)[C@@H](O)[C@H](O)[C@H]1O)CC1(O)CCC(O)C(C)(C)C1CC2 (some centres not stated),inactive,
CC1OC(OC2C(OC3C(O[C@H]4CC[C@@]5(C)C(CC[C@]6(C)C5C(=O)C=C5C7CC(C)(C)CC(O)[C@]7(C)CC[C@]56C)C4(C)C)OC(C(=O)O)C(O)C3O)OCC(O)C2O)C(O)C(O)C1O (some centres not stated),inactive,
CCOC(=O)c1cnn(-c2ccccc2)c1NC(=O)c1cc2nc(-c3ccco3)cc(C(F)(F)Cl)n2n1,inactive,
N[C@H]1CN(c2c(F)cc3c(=O)c(C(=O)O)cn(C4C[C@@H]4F)c3c2Cl)CC12CC2 (some centres not stated),inactive,
C/C=C/C=C/C=C/C(=O)OC1C=C2C(O)OC(=O)[C@]2(O)[C@@]2(C)CCCC(C)(C)[C@H]12 (some centres not stated),inactive,
CCOc1ccc(-c2cc(NC(=O)c3c(F)cccc3F)c(C(=O)O)s2)cc1,inactive,

Structure (SMILES),Potency,"activity change, negative = inhibition"
O=C(NC1CCC1)c1ccc(C#Cc2cccc(F)c2)nc1,inactive,
CC(=O)O[C@@H]1[C@@H](OC(=O)/C=C/c2ccccc2)[C@H](C)O[C@@H](O[C@H]2[C@@H]3C=CO[C@@H](O[C@@H]4O[C@H](CO)[C@@H](O)[C@H](O)[C@H]4O)[C@@H]3[C@@]3(CO)O[C@@H]23)[C@@H]1OC(C)=O,inactive,
COc1ccc(C2OCC3C(c4cc(OC)c5c(c4)OCO5)OCC23)cc1OC (configuration not stated),inactive,
C[C@@H]1C[C@H]2O[C@@H]2/C=C\C=C\C(=O)Cc2c(Cl)c(O)cc(O)c2C(=O)O1,inactive,
CC(O)/C=C/C1OC(=O)CC1Nc1ccc(C(=O)O)cc1 (configuration not stated),inactive,
C[C@@H](c1ccccc1)N(C(N)=NC#N)c1cccc2ncccc12,inactive,
C[C@H](NC(c1cccc(C[P+](=O)O)c1)[C@H](C)O)c1ccc(Cl)c(Cl)c1 (some centres not stated),inactive,
CC(=O)/C=C/C1(O)C(C)(C)CC(O)CC1(C)O (configuration not stated),inactive,
COc1c(C)c(OCC(O)C(C)(C)O)cc2c1CNC2=O (configuration not stated),inactive,
C=CCc1ccc(O[C@@H]2O[C@H](CO[C@@H]3O[C@H](CO)[C@@H](O)[C@H](O)[C@H]3O)[C@@H](O)[C@H](O)[C@H]2O)c(O)c1,inactive,
CCOc1ccc(-c2nn3ncccc3c2-c2ccc(S(C)(=O)=O)cc2)cc1,inactive,
COc1cc2c(cc1O)CC[C@H]1[C@@H]2CC[C@]2(C)[C@H](O)CC[C@@H]12,inactive,
COc1cc(Cc2cnc(N)nc2N)c(C(C)C)cc1OC,inactive,
CC(C)=CCc1c(O)cc2oc3cc(C)cc(O)c3c2c1C,inactive,
CCC1CC2C(C)=CC3CCCCC3C2(C)C2(OC(=O)C(C)(O)OC2=O)O1 (configuration not stated),inactive,
CCC(C)C(C(=O)O)N1Cc2c(OCC=C(C)C)c(C)c(OC)c(C(=O)O)c2C1=O (configuration not stated),inactive,
C=C1C(=O)O[C@@H]2/C=C(\C)CC/C=C(\C(=O)O[C@@H]3O[C@H](CO)[C@@H](O)[C@H](O)[C@H]3O)CC[C@@H]12,inactive,
CCCC(=O)O[C@@H]1[C@@H]2[C@@H](OC(C)=O)[C@]3(C)C(=O)[C@H]4[C@@H](OC(C)=O)C(C)(C)C[C@H]4[C@]3(C)C(=O)[C@@]2(OC(C)=O)C[C@@H]1C,inactive,
C=C(C(=O)O)[C@H]1C[C@]2(C)[C@@H](O)CC[C@]23O[C@H]1C[C@@H]3C,inactive,
CC(=O)O[C@H]1CC[C@@]2(C)C(CC[C@@H](C)[C@]23Cc2c(O)cc4c(c2O3)CN([C@@H](CCC(=O)O)C(=O)O)C4=O)C1(C)C (some centres not stated),inactive,
